From PubChem
A selection: hits, their analogues and other compounds. The true share with any hit is near 5.9%.
HSF-1 act – increases HSF-1 driven luciferase reporter signal; activation, % at 9 µM; 300,000 compounds, 1.7% hits; NIH3T3-HGL HSF-1 luciferase reporter, MG132, 8 h; 100% = twice DMSO control signal; AID 504408;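 active = mean replicate activation of at least 50% with a set share of replicates each reaching 50%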
HSP90 inh – inhibitors of HSP90 luciferase refolding in rabbit reticulocyte lysate | 290,000 compounds, 0.91% hits | inhibition, % at 5.6 µM | AID 1789 | luciferase refolding luminescence, 3 h;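 active = inhibition above the screen-wide mean plus 3 SD, computed separately per campaign, cut at about 16% in these data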;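 note: inhibitors lower the luminescence because luciferase stays unfolded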
HSF1 inhib – HSF1 inhibition; activity change, negative = inhibition, % at 7.5 µM (by protocol); 300,000 compounds, 0.77% hits; NIH3T3-HGL HSE-luciferase, MG132-induced, luminescence 8 h; stronger effect = lower value;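 active = more than half of replicate wells show activity change below -50%, luminescence cut by over half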;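 note: luciferase reports HSF-1 transcriptional activity via heat shock element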
AHR activator – human AHR activation; P35869; AHR-responsive luciferase reporter cells, luminescence; activation, % at 5 µM; 320,000 compounds, 2.5% hits; in the data active = activation above about 47%
DAX1 inh – NR0B1 (DAX1) inhibition; P51843; HEK293 Gal4-DAX1 luciferase reporter, luminescence; 340,000 compounds, 0.99% hits; inhibition, % at 6.75 µM; AID 504766;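 active = inhibition above the mean over all tested compounds plus 3 SD, cut at about 4.2% in these data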;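 note: inhibition shows as a rise in luminescence from relieved DAX1 repression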
Target sequence (P51843 207-470 limits assumed): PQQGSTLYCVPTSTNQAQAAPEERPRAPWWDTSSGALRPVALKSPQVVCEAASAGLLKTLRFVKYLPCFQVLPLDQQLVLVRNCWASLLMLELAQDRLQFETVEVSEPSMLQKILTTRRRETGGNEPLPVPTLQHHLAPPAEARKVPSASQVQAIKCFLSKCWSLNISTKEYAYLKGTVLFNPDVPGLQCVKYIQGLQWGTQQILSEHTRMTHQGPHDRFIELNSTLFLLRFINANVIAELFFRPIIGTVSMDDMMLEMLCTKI
GAA850 FXN act – frataxin GAA850 promoter activation | HEK293 lucGAA850 FXN promoter luciferase reporter, 24 h; percent of 10 µM SAHA response | activation, % at 6 µM | 360,000 compounds, 0.56% hits;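 active = activation above the average of all compounds screened plus 3 SD, cutoff fixed separately per campaign, cut at about 7.5% in these data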
A number is an active result; i = inactive; nt = not tested or not shown.

SMILES	HSF-1 act	HSP90 inh	HSF1 inhib	AHR activator	DAX1 inh	GAA850 FXN act
COc1cccc2sc(N)nc12	nt	nt	nt	i	i	i
CC(C)N(C(=O)CN1CCC(c2nc3ccccc3[nH]2)CC1)C(C)C	i	i	i	i	i	i
COc1cccc(C(=O)Nc2nc(-c3ccc4c(c3)OCO4)cs2)c1	i	i	i	68	i	i
Cn1cc(/C=N/Nc2ccccc2)c2ccccc21	i	i	i	i	i	i
CCOC(=O)c1ccccc1NC(=O)COC(=O)C(CC)Oc1ccccc1 (stereo not given)	nt	nt	nt	nt	i	i
O=C(NCC1CCCCC1)c1cc(S(=O)(=O)N2CCOCC2)ccc1F	nt	nt	nt	i	i	i
COc1cc(C(Nc2ccccn2)c2ccc3ccc(C)nc3c2O)cc(OC)c1O (stereo not given)	182.9	i	i	i	i	i
CCC(=O)Nc1nc(C)c(-c2csc(Nc3cccc(O)c3)n2)s1	i	i	i	i	i	i
CCOc1ccc(Nc2nc3ccccc3n2C)cc1	72.2	nt	i	i	i	i
O=C(C1CCN(c2nnc(N3CCCC3=O)s2)CC1)N1CCN(Cc2ccc3c(c2)OCO3)CC1	nt	33	nt	nt	i	i
CC(=O)N1CCCC(C)(C(=O)Nc2ccc3nc(C)ccc3c2)C1 (stereo not given)	nt	nt	nt	nt	nt	i
COC(=O)[C@@H]1C[C@]2(OC(=O)c3ccccc3)C=CC(=O)C[C@@H]2N1C(=O)OCc1ccccc1	73.3	i	i	i	i	i
Cc1ccc2c(c1)-c1cc(C)nn1C(c1ccc3c(c1)OCO3)N2 (stereo not given)	i	i	i	94	i	i
CC(NCC(=O)Nc1ccccc1C(=O)NC1CC1)c1cccc(C(F)(F)F)c1 (stereo not given)	nt	nt	nt	i	i	i
O=C(NC(=S)N1CCCCC1CO)c1cccs1 (stereo not given)	nt	nt	nt	i	6.5	i
Cc1cc(-c2nnc(CCC(=O)N(C)Cc3cccc4ccccc34)o2)no1	64	i	i	i	i	i
CCCc1cc(=O)[nH]c(SCCN2C(=O)c3ccccc3C2=O)n1	i	i	i	i	5.5	i
O=C(Cc1c(F)cccc1Cl)Nc1cc(S(=O)(=O)N2CCCCC2)ccc1N1CCOCC1	i	i	i	i	5.8	i
Cc1ccc(NC(=S)N(CCCN2CCC(C)CC2)Cc2ccco2)cc1C	i	i	i	i	i	i
Cc1ccc(O)c(Nc2ncnc3ccc([N+](=O)[O-])cc23)c1	i	i	i	50	i	i
O=S(=O)(NCC1CCCO1)c1ccc(Cl)c2ccccc12 (stereo not given)	nt	nt	nt	nt	i	i
O=C(NCCCn1ccnc1)C1CCN(S(=O)(=O)c2ccc(F)cc2)CC1	i	i	i	i	i	i
CC(CC(F)(F)F)N1CCC(n2nccc2NC(=O)CCOc2ccccc2)CC1 (stereo not given)	i	i	i	i	i	i
Cc1cccc(NC(=O)c2ncn3c2C(=O)N(C)CC3)c1	nt	nt	nt	nt	i	i
COC(=O)c1ccc(COc2ccc(C=O)cc2OC)o1	i	i	i	i	i	i
SMILES	HSF-1 act	HSP90 inh	HSF1 inhib	AHR activator	DAX1 inh	GAA850 FXN act
O=c1[nH]c2ccccc2nc1/C=C/c1ccc(F)cc1	i	i	i	74	i	i
O=C(/C=C/c1ccccc1)c1cc(Br)ccc(=O)c1O	91	i	i	i	i	i
Cc1[nH]c(C)c(S(=O)(=O)N2CCN(c3ccccc3)CC2)c1C(=O)N1CCCC1	i	i	i	i	i	i
Nc1ncnc2c1ncn2C1C=C(CO)C(O)C1O (stereo not given)	nt	nt	nt	nt	7.6	i
NC(=O)CN(c1ccc([N+](=O)[O-])cc1)S(=O)(=O)c1ccccc1	i	i	i	i	4.4	i
Cc1ccc(C(=O)N2CC(C)OC(C)C2)cc1S(=O)(=O)N1CCCCC1 (stereo not given)	nt	nt	nt	i	i	i
COc1cccc(/C=N/NC(=O)CCn2c3ccccc3c3ccccc32)c1	i	i	i	73	i	i
CCOC(=O)c1c(N)sc(C(=O)Nc2ccccc2F)c1C	95	i	i	i	4.4	i
O=C(CSc1ncnc2c1nnn2Cc1ccccc1)NC1CCCC1	57.8	i	i	i	i	i
C(=N\Nc1nc(-c2cccnc2)nc2ccccc12)/c1ccccc1	i	i	i	58	nt	i
Cc1cc(=O)oc2c3c(cc(OCC(=O)NC4CC4)c12)OC(C)(C)CC3	i	i	i	i	i	i
COc1ccc(N(CC(=O)Nc2ccc3c(c2)OCO3)S(=O)(=O)c2ccc(F)cc2)cc1	i	i	i	67	i	i
O=C(C[n+]1cc(-c2ccc(F)cc2)n2c1CCC2)c1cccs1	i	i	i	i	6.7	i
NC(=S)N/N=C/c1ccc(-c2ccc(Cl)c(Cl)c2)o1	i	i	i	48	i	i
O=C1NC(=Nc2ccccc2)S/C1=C\c1cccs1	i	i	i	72.0	i	i
COCc1c(C#N)c(NCCc2ccc(F)cc2)nc(C)c1[N+](=O)[O-]	i	i	i	75.5	i	i
CCCONC(=O)Nc1ccccc1[N+](=O)[O-]	i	i	i	53	i	i
COc1ccc(C2Nc3ccccc3C(=O)N2NC(C)=O)cc1OC (stereo not given)	i	i	i	i	i	i
CCCN(CC1CCCO1)C(=O)CCc1nnc(CCc2ccc(OC)cc2)o1 (stereo not given)	i	i	i	i	i	i
COc1ccc(-c2nnc(SCC(=O)/C(C#N)=C(\C)N)o2)cc1	80.7	i	i	i	i	i
CCOc1ccc(/C=N/NC(=O)c2ccc(Cn3cc([N+](=O)[O-])cn3)o2)cc1	i	i	-55	i	i	i
O=C(CCNC(=O)c1ccc(Cl)cc1)Nc1cc(C(F)(F)F)ccc1N1CCOCC1	nt	nt	nt	nt	i	i
O=[N+]([O-])c1ccccc1S(=O)(=O)Nc1cccc(S(=O)(=O)N2CCCC2)c1	nt	nt	nt	i	i	i
COc1cccc2c1OC1(CCN(C(C)C)CC1)N1N=C(c3cccnc3)CC21 (stereo not given)	i	i	i	i	6.8	i
COc1ccc(C)cc1/C=C/C(=O)N1CCN(S(=O)(=O)c2cccs2)CC1	nt	nt	nt	nt	i	i
SMILES	HSF-1 act	HSP90 inh	HSF1 inhib	AHR activator	DAX1 inh	GAA850 FXN act
CN(Cc1cccc(-n2cccn2)c1)C(=O)CCc1nnc(C2CCCCC2)o1	i	i	i	i	i	i
Cc1cccc(NC(=O)CC2Nc3cccc4cccc(c34)NC2=O)c1 (stereo not given)	i	i	i	74.7	i	i
CC(=O)c1c(N2CCCC2)[nH]c(-c2ccccc2)nc1=S	i	i	i	i	i	i
O=C(O)CN(c1ccccc1[N+](=O)[O-])S(=O)(=O)c1ccccc1	i	i	i	i	i	i
O=C(Nc1ccccc1C(=O)Nc1ccccc1)c1ccco1	i	i	i	75.8	i	i
O=C(Nc1cccnc1Oc1ccc(Cl)cc1)c1cccc2ccccc12	i	i	i	i	6.0	i
Nc1nc2ccccc2n1C(=O)c1ccco1	i	i	i	nt	i	i
